Compounds with a hit are over-represented: about 1.6% of the library has one in this group of screens.
KCNQ2 pot = potentiators of rat KCNQ2 potassium channel; AID 2239; O88943; CHO-K1 KCNQ2, FluxOR thallium flux fluorescence; hits give high values; B-score at 10 µM; 310,000 tested, 0.54% active;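 active = fluorescence ratio B-score at least 3 SD of library B-scores, with initial fluorescence B-score within 3 of them, cut at about 5.3 in these data; same plate scores as AID 2156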;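 also: B-score of peak minus minimum over baseline fluorescence ratio after K+ and Tl+ stimulus; positive B-score means potentiation of KCNQ2 with more thallium influx and brighter signal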
KCNQ2 inh = inhibitors of rat KCNQ2 potassium channel. 310,000 tested, 1.1% active. O88943. AID 2156. B-score at 10 µM. CHO-K1 KCNQ2, FluxOR thallium flux, 20 min; hits give low values;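 active = fluorescence ratio B-score at most minus 3 library SDs, with starting brightness B-score within 2 library SDs, cut at about -5.5 in these data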
Kir21 confirm = confirmation of mouse Kir2.1 potassium channel inhibitors; Tl flux remaining, % of negative control (hits give low values), % at 10 µM; shares compounds with KCNQ2 pot; 2,300 tested, 41% active; Kir2.1-expressing cells, FluxOR thallium flux fluorescence; hits give low values;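 active = Primary-screen hit whose thallium flux fell at least 3 control SD below untreated wells in both duplicates, with normal baseline fluorescence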;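 also: 0% = blank wells without stimulus and 100% = stimulated no-compound controls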
HEK293 ctr = parental HEK293 activity in Kir2.1 inhibitor counter-screen. AID 2105. parental HEK293 cells, FluxOR thallium flux fluorescence; 0% = unstimulated blank wells. 2,300 tested, 19% active. FluxOR signal as % of negative control (100 = no effect), % at 10 µM. shares compounds with KCNQ2 pot;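 active = dye signal at least 3 control SD above or below untreated wells in both duplicates, raw fluorescence within 3, either direction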;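 also: percent is based on the flux ratio of peak minus minimum fluorescence over baseline F0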
CHO-K1 Tl ctr = alters thallium flux in parental CHO-K1 cells, KCNQ2 counter-screen; shares compounds with KCNQ2 pot; activity increase over 3SD of controls, % at 10 µM; AID 2282; FluxOR thallium flux fluorescence; zero = vehicle mean+3SD, 100% = vehicle-minus-blank window; 1,200 tested, 43% active;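 active = signal rise of at least 3 SD above the untreated control mean, in both duplicate wells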;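 also: counter screen of KCNQ2 potentiator hits so any rise reflects channel-independent effects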
KCNQ1 sel pot = human KCNQ1 counter-target activity of KCNQ2 potentiators | shares compounds with KCNQ2 pot | CHO KCNQ1 stable, FluxOR thallium flux fluorescence; beyond 3SD, as % of vehicle-control signal | activation over 3SD threshold, % at 10 µM | 1,200 tested, 28% active;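 active = fluorescence ratio rise of at least 3 SD of vehicle wells above their mean, in both replicate wells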;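 also: 0% = vehicle mean plus 3 SD and 100% = vehicle minus unstimulated blank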
KCNQ2 pot confirm = confirmation of rat KCNQ2 potassium channel potentiators. potentiation, less the hit threshold, % at 10 µM. AID 2287. CHO-KCNQ2 cells, FluxOR thallium flux fluorescence. shares compounds with KCNQ2 pot. 1,200 tested, 68% active;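 active = fluorescence ratio rising 3 SD or more over the vehicle control mean in both replicates, plus primary screen hit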;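 also: peak minus minimum thallium fluorescence divided by baseline after K/Tl stimulus; 0% = vehicle mean plus 3 SD and 100% = vehicle minus unstimulated blank difference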
Kir2-1 sel = mouse Kir2.1 off-target activity of KCNQ2 potentiators | shares compounds with KCNQ2 pot | 1,200 tested, 2% active | activity over 3SD threshold, % at 10 µM | HEK293 Kir2.1, FluxOR thallium flux fluorescence | AID 2345;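 active = fluorescence ratio rise of at least 3 SD above the vehicle-control mean, seen in both replicates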;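 also: 0% = vehicle mean plus 3 SD and 100% = vehicle minus no-stimulus blank window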
KCNQ2 W236L MoA = rat KCNQ2 W236L mutant potentiation by KCNQ2 potentiators. shares compounds with KCNQ2 pot. CHO KCNQ2-W236L, automated patch clamp current. current increase over 3SD of negative controls (%), hits give high values, % at 25 µM. 940 tested, 10% active. AID 2558;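 active = current increase at least 3 SD of the untreated controls above them in both duplicate recordings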
Target sequence (O88943 whole entry W236L, looked up): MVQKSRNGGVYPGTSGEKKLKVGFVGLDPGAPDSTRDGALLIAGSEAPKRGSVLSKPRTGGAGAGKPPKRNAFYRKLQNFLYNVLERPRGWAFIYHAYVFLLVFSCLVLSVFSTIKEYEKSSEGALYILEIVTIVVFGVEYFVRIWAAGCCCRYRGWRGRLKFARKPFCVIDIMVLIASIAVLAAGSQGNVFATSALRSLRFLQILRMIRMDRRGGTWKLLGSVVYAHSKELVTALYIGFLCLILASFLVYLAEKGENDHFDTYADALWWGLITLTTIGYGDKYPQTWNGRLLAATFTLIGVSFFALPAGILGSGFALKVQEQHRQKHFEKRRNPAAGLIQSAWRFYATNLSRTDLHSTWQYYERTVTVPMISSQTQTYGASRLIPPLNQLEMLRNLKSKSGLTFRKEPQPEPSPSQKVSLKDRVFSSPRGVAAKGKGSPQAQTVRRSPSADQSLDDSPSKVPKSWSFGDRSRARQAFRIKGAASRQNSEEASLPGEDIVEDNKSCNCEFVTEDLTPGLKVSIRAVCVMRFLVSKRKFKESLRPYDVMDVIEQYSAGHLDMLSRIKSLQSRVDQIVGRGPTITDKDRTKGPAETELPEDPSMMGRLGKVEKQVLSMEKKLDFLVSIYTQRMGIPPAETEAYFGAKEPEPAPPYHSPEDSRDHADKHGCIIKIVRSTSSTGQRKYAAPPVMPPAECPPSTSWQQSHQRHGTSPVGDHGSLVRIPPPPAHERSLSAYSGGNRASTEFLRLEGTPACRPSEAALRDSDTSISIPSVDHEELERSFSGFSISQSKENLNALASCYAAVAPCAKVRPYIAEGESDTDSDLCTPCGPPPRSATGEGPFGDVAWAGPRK
* marks the source's active call; other numbers are inactive results; i = inactive; · = no result given.

SMILES	KCNQ2 pot	KCNQ2 inh	Kir21 confirm	HEK293 ctr	others
CCc1ncc(CN2CCC(C(=O)Nc3cccc(-c4cscn4)c3)CC2)cn1	1.4	i	·	·
CCc1cccc(C)c1NC(=O)CSc1nc(C)c(C)o1	2.5	i	·	·
CCc1occc(=O)c1Oc1cc(NN2CCCCC2)c([N+](=O)[O-])cc1[N+](=O)[O-]	0.02	i	·	·
CCCCCCCCCCOC(=O)Cn1c(COc2ccccc2)[n+](C)c2ccccc21	·	i	i	i
Cc1cc(SCC(=O)OCC(=O)N2CCCC2=O)c(C)cc1Br	1.1	i	i	i
O=C1C=CC(=O)N1CCNc1ncc(C(F)(F)F)cc1Cl	·	i	74%*	i
CN(C)c1ccc(NC(=O)Cc2ccccc2)c2ccccc12	5.3*	i	i	i	CHO-K1 Tl ctr=-4;KCNQ1 sel pot=-31;KCNQ2 pot confirm=10*;Kir2-1 sel=-23;KCNQ2 W236L MoA=i
CC(=O)c1ccc(NC(=O)Cc2ccsc2)cc1	0.68	i	·	·
Oc1ccccc1CN1CCN(C(O)(c2ccccc2)c2ccccc2)CC1	·	i	66%*	i
CN(C)CCOCCOc1ccc(Cl)cc1C(C)(C)C	·	i	34%*	i
COc1cccc(-c2nc(CS(=O)(=O)CC(=O)NCCN3CCOCC3)c(C)o2)c1	0.21	i	·	·
CC1(C)Cc2c(C#N)c(NCc3ccco3)nc(-c3ccco3)c2CO1	0.49	i	·	·
O=S(=O)(Nc1ccc(C(F)(F)F)cn1)c1ccccc1	·	i	·	·
Cc1cc(C)n(C(=O)Cn2nc([N+](=O)[O-])c(Br)c2C)n1	0.22	i	·	·
CC1=C(C)/C(=N\OS(=O)(=O)c2ccccc2)C=CC1=O	6.9*	i	69%*	i	CHO-K1 Tl ctr=17*;KCNQ1 sel pot=-17;KCNQ2 pot confirm=28*;Kir2-1 sel=-64;KCNQ2 W236L MoA=57%*
CC(=O)NC(CC(=O)OCC(=O)N1CCc2ccccc21)c1ccccc1 (stereo not given)	·	i	·	·
COc1ccccc1C(=O)Nc1ccccc1C(=O)NC1CCCCC1	0.1	i	·	·
COc1ccc(OC)c(CNC(=O)CCC(=O)N2Cc3cccc(OC)c3Oc3ncccc32)c1	·	i	·	·
Clc1ccc2nc(C3CCN(Cc4ccccc4)CC3)[nH]c2c1	·	i	41%*	i
O=S(=O)(c1ccccc1)N1CCCc2ccccc21	·	i	64%*	i
O=C(c1ccc(Cl)cc1)C1CCN(Cc2ccccc2)CC1	·	i	20%*	i
N#Cc1ccc(-c2cn3c(n2)SCC3)cc1	1.4	i	·	·
Cc1ccc(C(C)NC(=S)NC2CCCCC2)c(C)c1 (stereo not given)	7.3*	i	·	·	CHO-K1 Tl ctr=70*;KCNQ1 sel pot=-6;KCNQ2 pot confirm=-2;Kir2-1 sel=-55;KCNQ2 W236L MoA=8.5%*
CN(C)C(=O)c1cc(C(=O)c2ccc(C(F)(F)F)cc2)c[nH]1	·	i	·	·
Cn1nc(C(C)(C)C)cc1C(=O)NCc1ccc2c(c1)OCO2	0.76	i	·	·
SMILES	KCNQ2 pot	KCNQ2 inh	Kir21 confirm	HEK293 ctr	others
CC(=O)c1cccc(NC(=O)C(C)OC(=O)CCN=C2NS(=O)(=O)c3ccccc32)c1 (stereo not given)	0.41	i	·	·
N=c1c2c(-c3ccccc3)c(-c3ccccc3)n(Cc3ccco3)c2ncn1Cc1ccccc1	-5.9	-5.9*	65%*	i
NC(=O)C1=C[C@H](c2ccc(Br)cc2)C[C@H](OCc2ccc(CO)cc2)O1	0.05	i	45%*	i
CCC(C(=O)N1CCOCC1)n1nc(C)c2sc3ccccc3c2c1=O (stereo not given)	0.75	i	·	·
COc1cc(C(C#N)N2CCC(c3ccccc3)=N2)ccc1O (stereo not given)	1.8	i	·	·
C=CCN1C(=O)c2ccc(C(=O)N(C)CC(=O)Nc3ccccc3Br)cc2C1=O	·	i	·	·
COCC(=O)Oc1c(Sc2ccccc2[N+](=O)[O-])c(C)nn1C(C)(C)C	·	i	·	·
O=C(O)CC1(O)C(=O)N(Cc2ccccc2)c2ccccc21 (stereo not given)	1.2	i	·	·
O=C1NC2(CCCCCC2)C(=O)N1Cc1ccccc1	5.6*	i	i	i	CHO-K1 Tl ctr=-14;KCNQ1 sel pot=-6;KCNQ2 pot confirm=-1;Kir2-1 sel=-41
Cc1cc2c(ncn2C(C)C)c(NS(=O)(=O)c2ccc(F)cc2)c1C	5.3*	i	i	i	CHO-K1 Tl ctr=-15;KCNQ1 sel pot=9.7*;KCNQ2 pot confirm=4.3*;Kir2-1 sel=-41;KCNQ2 W236L MoA=i
COc1ccc(-c2noc(-c3ccccc3F)n2)cc1	0.05	i	·	·
N#Cc1cccc(CN2CCC(=O)N([C@H](CO)Cc3ccccc3)CC2)c1	0.71	i	·	·
CCOC(=O)c1sc2ncnc(NCC(c3cccs3)N(C)C)c2c1C (stereo not given)	7.7*	i	i	252%*	CHO-K1 Tl ctr=-8;KCNQ1 sel pot=0.2*;KCNQ2 pot confirm=32*;Kir2-1 sel=-29;KCNQ2 W236L MoA=i
CCc1ccc(NC(=O)C(=O)NNC(=O)c2ccc(OC)cc2)cc1	25*	i	i	i	CHO-K1 Tl ctr=-13;KCNQ1 sel pot=-45;KCNQ2 pot confirm=-3;Kir2-1 sel=-25;KCNQ2 W236L MoA=i
CC(C)CC(NC(=O)C1CCCCC1)C(=O)NC(C)c1ccccc1 (stereo not given)	18*	i	i	i	CHO-K1 Tl ctr=3.7*;KCNQ1 sel pot=-25;KCNQ2 pot confirm=29*;Kir2-1 sel=-39;KCNQ2 W236L MoA=i
COc1ccc(S(=O)(=O)N2CCN(Cc3ccc(Cl)cc3)CC2)cc1	·	i	·	·
CCc1nc(C)cn1S(=O)(=O)c1cc(F)ccc1OC	1.9	i	·	·
O=C(CSc1nc2ccccc2o1)Nc1ccccc1N1CCOCC1	0.43	i	56%*	i
CCOC(=O)c1ccc(NC(=O)C(C)NS(=O)(=O)c2ccc(OC)cc2)cc1 (stereo not given)	5.8*	i	i	i	CHO-K1 Tl ctr=34*;KCNQ1 sel pot=-3;KCNQ2 pot confirm=-44;Kir2-1 sel=-39
CCOC(=O)/C=C/C(=O)Nc1ccccc1C(=O)NC1CCCCC1	0.2	i	·	·
COc1cc(C2C(C#N)=C(N)Oc3c2c(-c2ccccc2)nn3-c2ccccc2)cc(OC)c1OC (stereo not given)	0.87	i	·	·
COc1ccc(NC(=O)CN(C)C(=O)c2ccc3c(c2)S(=O)(=O)N=C2CCCCCN23)cc1	0.73	i	·	·
Cn1c(-c2ccc3c(c2)OCO3)cnc1NCc1ccc(Cl)cc1	·	i	21%*	i
COc1ccc(C(=O)NC(=S)Nc2ccc(N3CCOCC3)cc2)cc1Cl	0.01	i	·	·
COc1ccc2oc(C(=O)OCC(=O)NCCc3ccccc3)c(C)c2c1	0.22	i	·	·
COc1ncnc2c1sc1nc(-c3ccccc3)c3c(c12)CCCC3	0.04	i	·	·
CC(Oc1ccc(Br)cc1)C(=O)Nc1cc(Cl)ccc1N1CCN(C)CC1 (stereo not given)	·	i	·	·
CCOc1ccc(NS(=O)(=O)c2ccc(C(=O)NCC(c3ccc(OC)cc3)N3CCOCC3)cc2)cc1 (stereo not given)	·	i	·	·
